# Assay results reported in PubChem BioAssay (NCI).
# Compounds without any hit were thinned out: in the full panel of roughly 79,000, 15% have a hit. A number with no mark means an inactive call. Activity calls are given as the source filed them. Cut-off read from the data, not from the text of the source: active = growth inhibition above about 70%; inactive = the rest.
# How the values were obtained:
# [1] = NCI Yeast Anticancer Drug Screen. Data for the rad50 strain (AID 155);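 note: 0% = growth of vehicle-only cultures of the same strain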; conditions: S. cerevisiae rad50 strain growth inhibition, active compounds read high
# Method in brief: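 Cells are treated with compound, grown, and their growth is then scored against vehicle-only cultures of the same repair-deficient yeast strain.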
# [2] = NCI Yeast Anticancer Drug Screen. Data for the mec2-1 strain (AID 157); conditions: S. cerevisiae mec2-1 strain, active compounds read high
# Method in brief: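 Yeast mec2-1 mutant treated with compound. Readout: growth inhibition vs vehicle controls.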
# [3] = NCI Yeast Anticancer Drug Screen. Data for the sgs1 mgt1 strain (AID 161);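 note: 0% = growth of cultures given vehicle only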; conditions: S. cerevisiae sgs1 mgt1 strain, active compounds read high
# Method in brief: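 Mutant yeast exposed to compound; growth scored against vehicle-only wells.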
# [4] = NCI Yeast Anticancer Drug Screen. Data for the cln2 rad14 strain (AID 165);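 note: 0% = growth equal to vehicle treated cultures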; conditions: S. cerevisiae cln2 rad14 strain, active compounds read high
# Method in brief: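 cln2 rad14 yeast strain; compound exposure; growth inhibition read vs vehicle controls.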
# [5] = NCI Yeast Anticancer Drug Screen. Data for the bub3 strain (AID 167); conditions: S. cerevisiae bub3 mutant strain, active compounds read high
# Method in brief: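 Part of a panel of yeast mutants defective in DNA damage repair or cell cycle regulation. Each strain is grown with compound, and inhibition is calculated relative to solvent-treated cultures.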
# [6] = NCI Yeast Anticancer Drug Screen. Data for the mlh1 rad18 strain (AID 175); conditions: S. cerevisiae mlh1 rad18 strain growth inhibition, active compounds read high
# Method in brief: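 Yeast w/ defined DNA-repair lesions; compound exposure; growth vs vehicle controls → % inhibition.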
# [7] = at 5.0 µM (retest, dose inferred, filed as 0.5)
# [8] = at 50.0 µM (retest, dose inferred, filed as 5.0)
Structure (SMILES),"growth inhibition [1, 7]","growth inhibition [1, 8]",growth inhibition ([1]; at 50.0 µM),"growth inhibition [2, 7]","growth inhibition [2, 8]",growth inhibition ([2]; at 50.0 µM),"growth inhibition [3, 7]","growth inhibition [3, 8]",growth inhibition ([3]; at 50.0 µM),"growth inhibition [4, 7]","growth inhibition [4, 8]",growth inhibition ([4]; at 50.0 µM),"growth inhibition [5, 7]","growth inhibition [5, 8]",growth inhibition ([5]; at 50.0 µM),"growth inhibition [6, 7]","growth inhibition [6, 8]",growth inhibition ([6]; at 50.0 µM)
CCOc1ccc(NC(=O)/C(=N\N)C(C(=O)OC)c2nc3ccc(Cl)cc3[nH]c2=O)cc1 (configuration not stated),-14%,-17%,-12.9%,-1%,-10%,-13.1%,-8%,-3%,-24.4%,-25%,-8%,80.2% (active),-6%,5%,-26.5%,-7%,-8%,-1.5%
CCC1CCCCN1C(=S)N/N=C(\C)c1ccccn1 (configuration not stated),29%,98% (active),90.5% (active),19%,99% (active),94.1% (active),28%,99% (active),89.8% (active),21%,99% (active),91.7% (active),21%,99% (active),90% (active),23%,98% (active),90.5% (active)
CCOc1ccc(Nc2nc3c(s2)C(=O)c2ccccc2C3=O)cc1,78% (active),99% (active),90.7% (active),99% (active),99% (active),92.1% (active),90% (active),99% (active),92.7% (active),58%,98% (active),90.8% (active),98% (active),99% (active),92.5% (active),89% (active),98% (active),91.8% (active)
Cc1cc(C)c(C#N)c(Sc2nc(C)c([N+](=O)[O-])c(C)c2C#N)n1,56%,54%,66.7%,37%,44%,29.7%,49%,54%,84.5% (active),41%,51%,42.3%,51%,61%,15%,57%,55%,54.6%
CC1(O)CCCCCC1,-13%,74% (active),85% (active),-29%,58%,69.7%,-7%,54%,88.2% (active),28%,68%,77.7% (active),3%,74% (active),84.2% (active),16%,91% (active),71.1% (active)
O=C1C(=O)c2cc([N+](=O)[O-])ccc2-c2ccccc21,45%,97% (active),98.7% (active),34%,97% (active),95.8% (active),32%,95% (active),96.2% (active),19%,96% (active),96.3% (active),43%,89% (active),98.1% (active),54%,97% (active),97.8% (active)
CCOc1ccc(C(CN2CCOCC2)C(C)=O)cc1OC (configuration not stated),-3%,30%,72.5% (active),-27%,68%,77.7% (active),-4%,30%,74.7% (active),0%,28%,45.4%,-8%,81% (active),78.7% (active),-18%,86% (active),63.8%
COc1ccc2c(c1OC)OCC(CN(C)C)C2=O (configuration not stated),-20%,98% (active),97% (active),2%,99% (active),99.3% (active),23%,98% (active),99% (active),5%,99% (active),96.3% (active),1%,99% (active),93.9% (active),-4%,98% (active),99.2% (active)
CN1CCc2cc3c(c4c2C1C(O)c1ccccc1-4)OCO3 (configuration not stated),17%,32%,31.4%,12%,9%,17.7%,9%,7%,26.6%,7%,17%,31.8%,7%,27%,36.6%,13%,11%,15%
OCCOSCCO,5%,-4%,-0.05%,2%,-4%,-14.1%,-8%,-2%,10.2%,6%,2%,15.8%,2%,6%,-6.5%,4%,-4%,-14.1%
COc1c(/C=C/C=O)cc2c(c1OC)OCO2,26%,73% (active),-1.75%,17%,40%,-6.3%,31%,57%,19.1%,27%,50%,20.4%,21%,54%,13.5%,25%,61%,-11.8%
CC12CCC(O)CC1=CCC1C2CCC2(C)C3=NN=CC3CC12 (configuration not stated),38%,99% (active),96.6% (active),16%,100% (active),99.4% (active),35%,100% (active),98.5% (active),7%,100% (active),99.2% (active),31%,100% (active),99.3% (active),50%,100% (active),99.5% (active)
C=C(C(N)=O)C(N)C(=O)O (configuration not stated),-5%,9%,-20.1%,6%,-2%,9.85%,-1%,0%,13.1%,9%,2%,-7.4%,-16%,-2%,40.5%,11%,32%,7.45%
CCOc1ccc2c(c1)/C(=C\C=C\C1CC(C)C3CC(OCC)CCC3N1CC)CC(C)N2CC (configuration not stated),-7%,85% (active),28.6%,-1%,88% (active),88.2% (active),-10%,92% (active),33.9%,0%,83% (active),83% (active),4%,82% (active),83.7% (active),0%,86% (active),81.5% (active)
CC(=O)c1ccc2c(c1)CCc1ccccc1-2,2%,85% (active),12.5%,-33%,49%,-8.9%,2%,55%,36.1%,2%,8%,52.5%,45%,89% (active),30.4%,1%,79% (active),15.9%
OC(c1cc(-c2ccc(Cl)cc2)nc2c(Cl)cccc12)C1CCCCN1 (configuration not stated),73% (active),93% (active),99.8% (active),26%,55%,99.8% (active),93% (active),100% (active),99.9% (active),20%,66%,99% (active),28%,93% (active),99.5% (active),69%,88% (active),99.5% (active)
CC1(C)CCCC2=C1C(=O)N(SC(Cl)(Cl)Cl)C2=O,98% (active),99% (active),90.3% (active),99% (active),99% (active),93.1% (active),100% (active),99% (active),90.5% (active),99% (active),99% (active),91.3% (active),100% (active),99% (active),89.9% (active),98% (active),99% (active),90.1% (active)
O=C(O)CCCOc1cc(-c2ccccc2F)nc2cc3c(cc12)OCO3,11%,36%,76.8% (active),3%,31%,80.8% (active),13%,27%,71% (active),5%,46%,71.3% (active),9%,47%,77.9% (active),7%,52%,54%
O=C(Nc1cccc(C(F)(F)F)c1)Oc1ccc(Cl)c2cccnc12,77% (active),98% (active),89.8% (active),66%,99% (active),91.8% (active),98% (active),99% (active),92.8% (active),90% (active),98% (active),88.9% (active),94% (active),99% (active),91.7% (active),71% (active),99% (active),91.7% (active)
